The record followed here is PubChem BioAssay AID1063 (University of Pittsburgh Molecular Library Screening Center, 2008).

The campaign covered roughly 200,000 compounds. About 18,000 (9%) were called active. Rule as the data show it: active = inhibition above about 50%; inactive = the rest. This excerpt belongs to a sample that is enriched for actives.

The assay in a line: antileishmanial activity against promastigotes – primary screen (AID 1063).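 Also: promastigotes grown with compound for 44 hours at 28 °C.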 To be noted: Leishmania major promastigotes, resazurin fluorescence viability; at 10 µM; hits give high values. (In general: Resazurin is reduced to fluorescent resorufin, in cell work by metabolically active cells.)
With `CN1CCN(Cc2nc3c(c(=O)n(C)c(=O)n3C)n2Cc2cccc3ccccc23)CC1`, the inhibition (usually the change of the read-out against control, counted positive when it falls) is 58.8% (active).
The figure for `Cc1ccc(S(=O)(=O)Nc2nc(N)n(-c3ccccc3)n2)cc1` is -11% (inactive); for `COc1cc2sc(C)nc2cc1C` it is -0.96% (inactive).
The figure for `CCc1cc(CNC(=O)CC2C(=O)NCCN2CC2CCCCC2)on1` (stereo not given) is -6.55% (inactive); for `COc1ccc(CCN2C(=O)c3[nH]nc(-c4ccccc4O)c3C2c2ccc(C)cc2)cc1OC` (stereo not given) it is 75% (active); for `COC(=O)c1ccccc1NC(=O)CN(Cc1ccc(Cl)cc1)S(C)(=O)=O` it is 36.9% (inactive).
Under `COc1ccc(C2=NN(c3nc4ccccc4s3)C(=O)C2)cc1` stands -7.22% (inactive).
For the molecule `Cc1cc(C)c2[nH]c(=O)c(CN(Cc3ccccc3)C(=S)NCCCN(C)C)cc2c1`, the inhibition was 100% (active).
Take `Cc1ccc(S(=O)(=O)c2ccc(Cl)cc2)cc1S(=O)(=O)NC(C(=O)O)C(C)C` (stereo not given): the inhibition was 50.9% (active).
Under `COc1ccc(-c2nn3c(-c4ccccc4)nnc3s2)cc1OC` stands 3.79% (inactive); under `COc1cc(CNc2ncn[nH]2)ccc1OCc1ccccc1C`, -5.58% (inactive); under `CCOc1ccc(NC(=O)CCC(=O)n2nc(C)cc2C)cc1`, -2.57% (inactive).
As for `COc1cccc(NC(=O)CN(C)CC(=O)Nc2ccc3c(c2)CCC3)c1`, the inhibition was 2.96% (inactive).
The figure for `COc1cc(/C=N\Nc2ccc([N+](=O)[O-])cn2)ccc1OCC(=O)O` is 4.37% (inactive); for `O=C(CNC(=O)c1cc(=O)[nH]c2ccccc12)Nc1ccc(F)c(F)c1` it is 2% (inactive).
Consider `CCOC(=O)c1sc2nc(CSc3ccccc3)[nH]c(=O)c2c1C`, for which the inhibition was 14.1% (inactive).
Under `CCC1CCCCN1CCCNC(=O)c1cc2c(Cl)nc3ccccc3c2s1` (stereo not given) stands 100% (active).
On to `NC(=O)c1c(Nc2nc3c(F)cccc3s2)sc2c1CCCC2`, for which the inhibition was 0.33% (inactive).
Regarding `CC1(C)C2CC=C(/C=N/NC(=O)c3ccc(Cl)cc3)C1C2` (stereo not given), the inhibition is 96% (active).
As to `S=c1ccc2ccccc2[nH]1`, the inhibition is -8.39% (inactive).
Under `Cn1cccc1-c1nc2ccccc2n1C` stands 6.87% (inactive); under `Cc1c(C(=O)Nc2ccccc2)sc2nc3n(c(=O)c12)CCCCC3`, 61.8% (active).
The figure for `O=C(CCn1c(=O)[nH]c2ccccc2c1=O)NCCCN1CCN(c2cccc(Cl)c2)CC1` is 3.18% (inactive).
Regarding `Cc1oc(-c2ccccc2F)nc1CS(=O)(=O)CC(=O)NCCCN(C)C1CCCCC1`, the inhibition is 2.98% (inactive).
Turning to `Cc1ccc(-c2nc(-c3cccnc3)sc2CC(=O)Nc2ccc(C)c(Cl)c2)cc1`, the inhibition is 78.2% (active).
On to `Cc1ccc(S(=O)(=O)NCCN2CCOCC2)cc1C`, for which the inhibition was -7.43% (inactive).
Under `CC(CC(=O)Nc1ccccc1)n1ccnc1` (stereo not given) stands -7.2% (inactive).
The figure for `COc1ccc2[nH]c(=O)c(CNc3ccc(C)c(C)c3)cc2c1` is 98.6% (active); for `COC(=O)c1c(NC(=O)CN2CCN(S(=O)(=O)c3ccccc3[N+](=O)[O-])CC2)sc2c1CCC(C)C2` (stereo not given) it is 76.2% (active).
With `Cc1nc2ccccn2c1C(=O)NN=C1CCN(C)CC1`, the inhibition was 35.4% (inactive).
`COc1ccc(CC(=O)N[C@@H](CCSC)c2nc3ccccc3[nH]2)cc1`: the inhibition is -4.82% (inactive).
For `C/C=C/c1ccc(OCCCCN2CCC(C)CC2)c(OC)c1`, the inhibition was 95.6% (active).
Turning to `CCc1cc2c(=O)c(-c3nc4ccccc4n3C)c(CCCC(=O)O)oc2cc1OC(=O)C(C)(C)C`, the inhibition is -1.6% (inactive).
As for `O=S(=O)(c1ccccc1)N(CC(O)CN1CCCCC1)c1ccccc1` (stereo not given), the inhibition is 45% (inactive).
Under `CC(=O)Nc1ccc(/C=N/NC(=O)c2cccs2)cc1` stands -2.65% (inactive); under `CCN(CC)c1ccc(C(=O)c2cnc(/N=C/N(C)C)s2)cc1`, 0.96% (inactive); under `COc1ccc(-n2c(C)cc(C(=O)CN3C(=O)NC4(CCc5ccccc54)C3=O)c2C)cc1` (stereo not given), 98.6% (active).
For `COC(=O)Cc1ccc(Oc2ncc(C(F)(F)F)cc2Cl)cc1`, the inhibition was -7.25% (inactive).
Under `COC(C(=O)Nc1ccc(C(C)=O)cc1)c1ccccc1` (stereo not given) stands -5.21% (inactive).
Consider `COC(=O)c1c(C)[nH]c(C)c1-c1ccc([N+](=O)[O-])cc1`, for which the inhibition is 12.6% (inactive).
On to `CC(=O)c1ccc(NC(=S)NC(=O)CC(C)C)cc1`, for which the inhibition was -4.65% (inactive).
On to `CCOc1cc(NC(=S)NCc2ccco2)c(OCC)cc1NC(=O)c1ccco1`, for which the inhibition was -3.82% (inactive).
Consider `CCOc1ccccc1N1CCN(C(=O)COc2ccc3c(C)cc(=O)oc3c2)CC1`, for which the inhibition is 43.7% (inactive).
The figure for `CC1(C)Cc2c(C#N)c(SCc3nc4ccccc4[nH]3)nc(N3CCOCC3)c2CO1` is 34.1% (inactive).
For `CC(C)=CCN1CCN(Cc2ccc(Oc3ncccn3)cc2)CC1CCO` (stereo not given), the inhibition is -0.29% (inactive).
On to `O=C(Nc1ccccc1C(=O)N1CCOCC1)c1ccc(CSc2ccccc2)cc1`, for which the inhibition is 15.2% (inactive).
Under `COc1cc2c(cc1O)C(SC)=NC(C)(C)C2` stands 77.2% (active); under `Cc1cc(C)n(-c2ccc(C(=O)O)cc2[N+](=O)[O-])n1`, -1.85% (inactive).
The figure for `Cc1ccsc1C1C(C#N)=C(N)OC2=C1C(=O)CC(C)(C)C2` (stereo not given) is 9.53% (inactive); for `NNC(=O)C1CC(O)CN1S(=O)(=O)c1ccc(Cl)cc1` (stereo not given) it is 4% (inactive).
For the molecule `Cc1cc(-c2ccc(/C=N/n3cnnc3)o2)c([N+](=O)[O-])cc1C`, the inhibition was 2.14% (inactive).
With `CC(=O)Nc1ccc(OCC(=O)NCc2ccc(C)cc2)cc1`, the inhibition was -6.13% (inactive).
The figure for `N#Cc1ncc(C(F)(F)F)cc1Oc1cccnc1` is -5.89% (inactive).
Consider `Cc1[nH]nc(SCC(=O)NCC(C)C)c1[N+](=O)[O-]`, for which the inhibition is -6.19% (inactive).
Under `Cc1ccc(Cl)cc1NC(=O)COC(=O)CC(C)(C)C` stands 34.5% (inactive); under `CN1CCN(CCC(=O)N/N=C/C=C2\N(C)c3ccccc3C2(C)C)CC1`, 4.61% (inactive); under `c1ccc(-c2ccccc2OCCN2CCCCC2)cc1`, 8.2% (inactive).
`O=C(CN1CCCC1)N1CCN(c2ccccc2)CC1`: the inhibition is -4.42% (inactive).
The figure for `Cc1ccc(S(=O)(=O)N(C)c2ccc(OCC(=O)NC3=NCCS3)cc2)cc1` is 1.37% (inactive); for `CCOC(=O)N1CCN(C(=O)C2CCN(S(C)(=O)=O)CC2)CC1` it is -5.19% (inactive).
Under `O=C(CNC(=O)COc1ccccc1)NCCc1ccccn1` stands -2.06% (inactive); under `COc1cccc(NC(=S)NCc2ccccn2)c1`, -4.83% (inactive).
Under `Cc1cc(C(=O)COc2ccccc2[N+](=O)[O-])c(C)n1-c1cccc(S(=O)(=O)N2CCOCC2)c1` stands 98.9% (active); under `Cn1cc(CN2CCC(C(O)CCc3ccccc3)CC2)c(-c2ccccc2F)n1` (stereo not given), -2.53% (inactive).
On to `CCOC(=O)c1cccc(NC(=O)CCOc2ccccc2)c1`, for which the inhibition was 9.18% (inactive).
As to `Cc1cccc(C)c1NC(=O)Nc1ccccc1-n1ccnc1`, the inhibition is -5.13% (inactive).
Under `C/C=N/NC(=O)CCCC(=O)N/N=C/C` stands 13.8% (inactive).
Regarding `CN1CCN(Cc2c(O)ccc3c2oc(=O)c2ccccc23)CC1`, the inhibition was 3.53% (inactive).
Turning to `Cc1ccc(-c2noc(CC(c3ccccc3)c3ccccc3)n2)cc1`, the inhibition is 7.54% (inactive).
The figure for `C/[N+]([O-])=C\c1ccc([N+](=O)[O-])o1` is 98.5% (active); for `CN(C)/C=C(/C(=O)c1ccc(F)cc1)S(=O)(=O)c1ccc(F)cc1` it is -1.08% (inactive); for `C=CCNc1scc(-c2ccccc2)[n+]1CC=C` it is 9.84% (inactive).
For the molecule `COc1ccc(S(=O)(=O)N(C)C)cc1NC(=O)CSc1ncccn1`, the inhibition is 6.96% (inactive).
Take `CC(=O)c1ccc(N2CCN(CC(=O)Nc3ccccc3N3CCOCC3)CC2)cc1`: the inhibition was 12.9% (inactive).
`Fc1cc(Br)ccc1NC(=S)Nc1cccnc1`: the inhibition was 5.1% (inactive).
As for `O=Cc1ccc(OCc2cn3ccccc3n2)cc1`, the inhibition is -8.44% (inactive).
Under `COc1ccc2c(c1)C(SCC(=O)NCc1ccccc1)CC(C)(C)O2` (stereo not given) stands -6.83% (inactive).
On to `COc1ccc(-c2csc(N3CCN(Cc4ccc5c(c4)OCO5)CC3)n2)cc1`, for which the inhibition is 76.3% (active).
Under `N/C(=N\OC(=O)CCC1CCCCC1)c1ccccn1` stands -4.7% (inactive).
Consider `CCC(O)C1CCN(Cc2cn(-c3ccc(OC)cc3)nc2-c2cccc(F)c2)CC1` (stereo not given), for which the inhibition was 30.3% (inactive).
The figure for `Cc1cccn2c(=O)c3cc(C#N)c(=O)n(CCCN4CCOCC4)c3nc12` is 95.7% (active); for `COc1ccc(OCC(=O)Nc2cc(C)c(Cl)cc2OC)c([N+](=O)[O-])c1` it is 0.64% (inactive).
The figure for `Cc1ccc(C(=O)NN(CCC#N)C2=NS(=O)(=O)c3ccccc32)cc1` is -9.19% (inactive); for `O=C(/C=C/c1ccccc1[N+](=O)[O-])NCC1CCCO1` (stereo not given) it is 64.4% (active).
The figure for `O=C(COC(=O)CCc1ccc(S(=O)(=O)N2CCOCC2)cc1)Nc1cccc(Cl)c1` is -4.95% (inactive); for `COc1cc(NC(=O)CN(C)S(=O)(=O)c2ccc3nc(C)sc3c2)cc(OC)c1` it is 13% (inactive); for `COc1ccc(C(=O)NC(=O)CSc2nnc(-c3ccco3)n2-c2ccccc2)cc1` it is -4.51% (inactive).
Consider `CC1CCN(S(=O)(=O)c2ccc3ncn(CC(=O)N(C)C4CCCCC4)c(=O)c3c2)CC1`, for which the inhibition was -0.9% (inactive).
As for `O=C(c1cn2ccccc2n1)N1CCc2c([nH]c3ccccc23)C1c1ccccn1` (stereo not given), the inhibition is 13.8% (inactive).
The figure for `O=C(c1ccccc1Cl)N(Cc1ccccc1F)N1C(=O)CCCC1=O` is -3.99% (inactive); for `OC(COc1ccc2ccccc2c1)CN1CCOCC1` (stereo not given) it is 59.9% (active); for `O=c1[nH]c(N2CCN(Cc3ccc4c(c3)OCO4)CC2)nc2c1CCCC2` it is 0.88% (inactive).
The figure for `Cc1nnc(CN(C)Cc2cn[nH]c2-c2ccc(-c3ccccc3)cc2)o1` is 26.1% (inactive); for `N/C(Cc1ccc([N+](=O)[O-])cc1)=N\OC(=O)COc1ccc2ccccc2c1` it is -4.21% (inactive); for `COc1ccc(/C=C/C2=CC(C)(C)NC(=S)N2)c(OC)c1` it is 1.29% (inactive).
